D1 antag: blocks dopamine activation of the human D1 receptor; P21728; HEK293 TREx D1 cells, calcium flux, dopamine EC80; stronger effect = lower value; activity change, negative = inhibition, % at 10 µM; 360,000 compounds, 3.2% hits; in the data active = activity change below about -30%; also: % is scaled to controls: 0 for no effect and ±100 for the full control effect
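Inducible Hek293 Trex D1 cells (tetracycline, overnight, 30 C). Calcium dye 30–90 min RT. Antagonist mode: EC80 dopamine added after 180 s compound read.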
D1 potentiator: human D1 dopamine receptor positive modulation | P21728 | HEK293 TREx D1 cells, calcium flux, dopamine EC20 potentiation | potentiation, % at 10 µM | 360,000 compounds, 0.036% hits | AID 504651; in the data active = potentiation above about 30%; also: 0% is about no effect
DRD3 agonist: activates the human D3 dopamine receptor; 410,000 compounds, 0.58% hits; AID 652048; D3R DiscoveRx beta-arrestin cells, luminescence, 90 min; max activation, %; P35462; in the data active = max activation above about 30%; also: 0% is about no effect
Target sequence (P35462 whole entry, looked up): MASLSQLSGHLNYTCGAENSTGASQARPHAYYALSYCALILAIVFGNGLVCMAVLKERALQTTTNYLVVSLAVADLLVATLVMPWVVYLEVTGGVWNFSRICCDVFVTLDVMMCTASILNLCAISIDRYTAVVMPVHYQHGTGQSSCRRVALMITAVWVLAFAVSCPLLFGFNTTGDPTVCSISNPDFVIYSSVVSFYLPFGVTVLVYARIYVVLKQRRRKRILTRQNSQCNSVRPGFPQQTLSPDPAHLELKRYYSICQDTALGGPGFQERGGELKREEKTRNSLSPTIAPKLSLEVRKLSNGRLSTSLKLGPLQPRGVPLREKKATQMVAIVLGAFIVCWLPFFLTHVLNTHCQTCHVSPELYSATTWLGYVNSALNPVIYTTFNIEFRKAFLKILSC
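Agonist mode: compounds and dopamine controls were applied to plated cells for 90 min at 37 degrees C after an overnight attachment at 1500 cells/well. Luminescent read-out followed 30 - 60 minutes at room temperature with DiscoveRx detection reagent.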
D1 ag: human D1 receptor agonism. HEK293 T-REx D1 cells, calcium flux, agonist mode. activation, % at 2 µM. 360,000 compounds, 1% hits. AID 504660; in the data active = activation above about 30%; also: 0% is about no effect
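Inducible HEK293 T-REx D1 cells, force-coupled to calcium signalling, were plated at 4000 cells/well with tetracycline and held overnight at 30 C. After no-wash calcium dye loading, compound-evoked calcium rise over 180 s flagged agonists.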
DRD3 antagonist: D3 dopamine receptor (human) antagonism. D3R cells, DiscoveRx beta-arrestin luminescence, antagonist mode; stronger effect = lower value. max response, negative = inhibition, %. 360,000 compounds, 2.5% hits. AID 652054; in the data active = max response below about -50%; also: % is scaled to controls: 0 for no effect and ±100 for the full control effect
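Cells expressing the human receptor were seeded at 1500 cells/well, incubated overnight at 37 degrees C in 5% CO2, then exposed to library compounds with dopamine controls for 90 minutes at 37 degrees C before luminescent detection.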
Active calls of the source: *; ? = inconclusive; / = no result given; ! = not confirmed by another sample. Rows were chosen to be rich in hits. Some 6% of all compounds tested hit in one or more screens of this group.

SMILES	D1 antag	D1 potentiator	DRD3 agonist	D1 ag	DRD3 antagonist
Cc1cc(C)cc(OCC(=O)Nc2ccc(Cl)cc2C(=O)c2ccccc2)c1	-9	-1	4	1	/
CC(C)=CCN1CC[C@@]2(C)c3cc(O)ccc3C[C@@H]1C2C (stereo partly specified)	/	/	-48	/	-58*
COc1cc(C)c(CN2CCN(c3ccccc3)CC2)cc1C	-12	-8	-52	3	-65*
CCN1CC=C(c2c[nH]c3ccccc23)CC1	-16	-12	-13	4	-71*
N[C@@H](Cc1ccc(Oc2cc(I)c(O)c(I)c2)c(I)c1)C(=O)O	/	/	-11	/	/
CCCCCCC(=O)CCCCCC/C=C/C[C@@H](O)[C@H](O)[C@@](N)(CO)C(=O)O	/	/	2	/	/
C#CCOC(C(=O)OCCN(C)C)(c1ccccc1)c1ccccc1	/	/	-17	/	/
CC(Cc1cnccn1)NCc1c(C(=O)N2CCCCCCC2)nc2ccc(Cl)cn12 (stereo unspecified)	-6	-1	2	1	13
O=S1(=O)N(Cc2ccccc2)CCCN1Cc1ccc(F)cc1Cl	-44*	-3	-10	10	/
Cc1ccc(-c2cc(-c3ccc(C)cc3)[n+](-c3ccc(C(=O)O)cc3)c(-c3ccc(C)cc3)c2)cc1	2	-6	-9	2	-22
CCN(CC)Cc1nccn1-c1ccc([N+](=O)[O-])cc1C(=O)c1ccccc1Cl	/	/	-23	/	/
Cc1ccccc1CN1CCN(c2ccc(Cl)cc2)CC1	-14	-7	-19	5	?
O=c1[nH]c(=O)n(C2CCCCCC2)c(O)c1C=NCC1CCCO1 (stereo unspecified)	9	5	11	-1	-51*
CCCN1CC[C@@H]2c3cc(O)ccc3CC[C@@H]21	-6	-6	51*	0	10
Cc1cccc(N2CCN(Cc3ccc4c(c3)OCO4)CC2)c1C	-6	-8	-24	2	-105*
O=c1c2ccccc2nc(/C=C/c2ccccc2F)n1-c1cccc(O)c1	2	-1	3	1	/
CCn1c(O)c(N=Nc2ccc(S(=O)(=O)N3CCOCC3)cc2)c(=O)n(CC)c1=S	-17	-6	-5	1	-71*
CC(=O)O[C@H]1C[C@H](O[C@H]2[C@@H](O)C[C@H](O[C@H]3[C@@H](O)C[C@H](OC4CC[C@@]5(C)[C@H](CC[C@@H]6[C@@H]5CC[C@]5(C)[C@@H](C7=CC(=O)OC7)CC[C@]65O)C4)O[C@@H]3C)O[C@@H]2C)O[C@H](C)[C@H]1O[C@@H]1O[C@H](CO)[C@@H](O)[C@H](O)[C@H]1O (stereo partly specified)	/	/	10	/	/
Cc1ccc(Cl)cc1NC(=O)N(Cc1ccc2c(c1)OCO2)C1CCN(Cc2ccccc2)CC1	-8	1	-32	21	/
COc1ccc(CC(=O)N2CCN(C)CC2)cc1OC	3	-6	-3	-2	-71*
COc1cc2c(cc1OC)C(C1c3cc4c(cc3CCN1C)OCO4)OC2=O (stereo unspecified)	6	-3	-6	1	-11
CCOc1ccc2nc(NC(=O)c3cccn(Cc4ccccc4)c3=O)sc2c1	/	2	-3	33*	/
Cc1ccccc1C(=O)N1Cc2cnnn2-c2ccccc2C1C#N (stereo unspecified)	/	/	9	/	0
Cc1ccc(OCC(=O)N2CCN(Cc3ccc(F)cc3)CC2)cc1	-19	-3	-2	1	/
CCN1C(=O)NC(=O)/C(=C\c2cn(CC(=O)N3CCCCC3C)c3ccccc23)C1=O (stereo unspecified)	-30*	-1	-4	11	9
COc1ccc(N2C(=O)CC(=O)NC2=O)cc1	-79*	-6	-1	1	-18
CC[C@@H](CO)NC(=O)[C@@H]1C=C2c3cccc4c3c(cn4C)C[C@H]2N(C)C1	-77*!	-3	-88	18	-93*
C=C1C(=O)OC2C1CCC(C)C1(O)C=CC(=O)C21C (stereo unspecified)	/	/	4	/	22
